# Results taken from the supplement of paper PMC8728848.
# Only a selection was taken, and the strongest signals are over-represented in it overall.
# Assays:
# Assay in all cases: glycan array binding signal (z-score within array); higher = stronger binding
# Details in all cases: glycan notation: IUPAC condensed, linker removed; mutation: F335Y
# [1] = biological target: Fuc(a1-2)Gal(b1-3)GalNAc(b1-3)Gal
# In short: (§1)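 Glycan array data were curated from 3228 arrays in the Consortium for Functional Glycomics database and kept only where the protein sequence was available. Glycan names were converted to IUPAC-condensed notation, and columns mapping to the same glycan were averaged. The binding signal is a within-array Z-score, averaged across arrays of the same protein sequence at different concentrations or buffers and across linkers. Negative Z-scores can be read as non-binding.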
# [2] = biological target: Fuc(a1-2)Gal(b1-3)GalNAc(b1-4)[Neu5Ac(a2-3)]Gal(b1-4)Glc
# In short: as §1
# [3] = biological target: Fuc(a1-3)[Gal(b1-4)]GlcNAc(b1-4)Gal(b1-4)[Fuc(a1-3)]GlcNAc
# In short: as §1
# Gal(a1-6)Glc = biological target: Gal(a1-6)Glc
# In short: as §1
# [4] = biological target: Gal(b1-3)[GlcNAc(b1-6)]GalNAc
# In short: as §1
# [5] = biological target: Gal(b1-4)GlcNAc(b1-3)GalNAc
# In short: as §1
# Gal6S(b1-4)Glc6S = biological target: Gal6S(b1-4)Glc6S
# In short: as §1
# [6] = biological target: GlcNAc(b1-2)Gal(b1-3)GalNAc
# In short: as §1
# GlcNAc(b1-3)Gal = biological target: GlcNAc(b1-3)Gal
# In short: as §1
# GlcNAc(b1-3)GalNAc = biological target: GlcNAc(b1-3)GalNAc
# In short: as §1
# GlcNAc(b1-3)Man = biological target: GlcNAc(b1-3)Man
# In short: as §1
# [7] = biological target: Man(a1-2)Man(a1-2)Man(a1-6)[Man(a1-3)]Man
# In short: as §1
# [8] = biological target: Man(a1-2)Man(a1-3)[Man(a1-2)Man(a1-6)]Man
# In short: as §1
# [9] = biological target: Man(a1-2)Man(a1-3)[Man(a1-2)Man(a1-6)]Man(a1-6)[Man(a1-2)Man(a1-2)Man(a1-3)]Man
# In short: as §1
# [10] = biological target: Man(a1-2)Man(a1-6)[Man(a1-3)]Man(a1-6)[Man(a1-2)Man(a1-2)Man(a1-3)]Man(b1-4)GlcNAc(b1-4)GlcNAc
# In short: as §1
# [11] = biological target: Man(a1-3)[Man(a1-6)]Man(a1-6)[Man(a1-2)Man(a1-3)]Man(b1-4)GlcNAc(b1-4)GlcNAc
# In short: as §1
# [12] = biological target: Man(a1-3)[Man(a1-6)]Man(a1-6)[Man(a1-3)]Man
# In short: as §1
# [13] = biological target: Neu5Ac(a2-3)Gal(b1-3)GalNAc
# In short: as §1
# [14] = biological target: Neu5Ac(a2-3)Gal(b1-4)GlcNAc(b1-6)[Neu5Ac(a2-3)Gal(b1-3)]GalNAc
# In short: as §1
# [15] = biological target: Neu5Ac(a2-6)Gal(b1-4)GlcNAc(b1-3)Gal(b1-4)[Fuc(a1-3)]GlcNAc(b1-3)Gal(b1-4)[Fuc(a1-3)]GlcNAc
# In short: as §1
binder,measurement,setting,value
Surfactant Protein D (Human); Neck + Carbohydrate Recognition Domain (NCRD) (Homo sapiens) (protein) MLLFLLSALVLLTQPLGYLEAEMKTYSHRTMPSACTLVMCSSVESGLPGRDRDGREGPRGEKGDPGLPGAAGQAGMPGQAGPVGPKGDNGSVGEPGPKGDTGPSGPPGPPGVPGPAGREGALGKQGNIGPQGKPGPKGEAGPKGEVGAPGMQGSAGARGLAGPKGERGVPGERGVPGNTGAAGSAGAMGPQGSPGARGPPGLKGDKGIPGDKGAKGESGLPDVASLRQQVEALQGQVQHLQAAFSQYKKVELFPNGQSVGEKIFKTAQFVKPFTEAQLLCTQAGGQLASPRSAAENAALQQLVVAKNEAAFLSMTDSKTEGKFTYPTGESLVYSNWAPGEPNDDGGSEDCVEIYTNGKWNDRACGEKRLVVCEF,glycan array binding signal (z-score),[1],-0.184
same,glycan array binding signal (z-score),[2],-0.189
same,glycan array binding signal (z-score),[3],-0.183
same,glycan array binding signal (z-score),Gal(a1-6)Glc,-0.189
same,glycan array binding signal (z-score),[4],-0.185
same,glycan array binding signal (z-score),[5],-0.191
same,glycan array binding signal (z-score),Gal6S(b1-4)Glc6S,-0.187
same,glycan array binding signal (z-score),[6],-0.189
same,glycan array binding signal (z-score),GlcNAc(b1-3)Gal,-0.18
same,glycan array binding signal (z-score),GlcNAc(b1-3)GalNAc,-0.193
same,glycan array binding signal (z-score),GlcNAc(b1-3)Man,-0.187
same,glycan array binding signal (z-score),[7],5.87
same,glycan array binding signal (z-score),[8],7.66
same,glycan array binding signal (z-score),[9],7.37
same,glycan array binding signal (z-score),[10],5.84
same,glycan array binding signal (z-score),[11],7.18
same,glycan array binding signal (z-score),[12],3.93
same,glycan array binding signal (z-score),[13],-0.19
same,glycan array binding signal (z-score),[14],-0.178
same,glycan array binding signal (z-score),[15],-0.122
